High-throughput results as filed in PubChem.
The full list was thinned out, with hits kept by preference.
RmlCD inh mix = RmlC/RmlD inhibition, mixture screen | 110,000 compounds, 0.39% hits | inhibition, % at 5.5 µM | RmlC/RmlD coupled enzyme inhibition, 384-well mixture HTS; in the data active means inhibition above about 30%, passing the limit was not always enough; inconclusive means no clear call, values can overlap the other calls
HIV RNase H inh-1 = blocks HIV-1 RNase H cleavage of RNA/DNA duplex; P04585; RT-RNase H RNA/DNA duplex cleavage, fluorescence; inhibition, % at 10 µM; 65,000 compounds, 1.9% hits; in the data active means inhibition above about 50%
HIV RNase H inh-2 = confirmation of HIV-1 reverse transcriptase RNase H inhibitors; AID 651; 1,000 compounds, 39% hits; Recombinant RT RNase H, fluorescent RNA/DNA duplex cleavage; inhibition, % at 10 µM; shares compounds with HIV RNase H inh-1; in the data active means inhibition above about 48%; inconclusive means no clear call, values can overlap the other calls
The depositor's hits bear a star; ? = inconclusive; nt = not tested or not shown.

SMILES | RmlCD inh mix | HIV RNase H inh-1 | HIV RNase H inh-2
COc1cc(C(CCN2CCCCC2)c2c(OC)cc(OC)c3c(C)cc(=O)oc23)cc(OC)c1OC (stereo not drawn) | 2.5 | nt | nt
CCN(CC)c1ccc(C2C(C(C)=O)C(=O)CC(C)(O)C2C(C)=O)cc1 (stereo not drawn) | 8.5 | nt | nt
COc1ccc(-c2oc(/N=C/N3CCOCC3)c(C#N)c2-c2ccc(OC)cc2)cc1 | 2.6 | 16.5 | nt
CCC(CC)c1nnc(NC(=O)c2c(-c3ccccc3)noc2C)s1 | -12.0 | 83.7* | 28.2
COc1cccc(C(c2sc3nc(C)nn3c2O)N2CCc3ccccc3C2)c1 (stereo not drawn) | -8.7 | 81.5* | -1.1
CCSc1nnc(NC(=O)Cc2ccc(OC)c(S(=O)(=O)N3CCOCC3)c2)s1 | -11.1 | -5.1 | nt
Cc1nn(-c2nc3ccccc3s2)c(C)c1Oc1ccccc1O | 10.0 | 4.4 | nt
COc1ccc(OC)c(NC(=O)C2C3CCC(O3)C2C(=O)O)c1 (stereo not drawn) | nt | -3.7 | nt
O=C(NC1CCS(=O)(=O)C1)c1c(NC(=O)C2COc3ccccc3O2)sc2c1CCCC2 (stereo not drawn) | 2.3 | 54.3* | 70.0*
CCOc1ccc(C(=O)Nc2ccccc2N2CCCC2)cc1 | -16.4 | nt | nt
c1csc(-c2nn3c(C4COc5ccccc5O4)nnc3s2)c1 (stereo not drawn) | 10.3 | 91.0* | 62.0*
CCOC(=O)C1CCCN(C(=O)Cn2cnc3c2c(=O)n(C)c(=O)n3C)C1 (stereo not drawn) | 7.5 | -7.7 | nt
CC1CCN=C(N)S1 (stereo not drawn) | 2.1 | nt | nt
O=C(c1cc(C2CC2)nc2ccc(Br)cc12)N1N=C(C(F)F)CC1(O)C(F)F (stereo not drawn) | 7.5 | nt | nt
COC(=O)CSc1nnc(CNS(=O)(=O)c2ccc(Cl)cc2)n1C | 7.2 | nt | nt
CCn1c(-c2ccc(C)cc2)n[nH]c1=S | 5.2 | nt | nt
C=CCn1c(SCC(N)=O)nnc1-c1ccccc1O | -69.6 | -0.8 | nt
CCOc1ccccc1NC(=O)c1ccc(Cl)c(NC(=O)CC(c2ccccc2)c2ccccc2)c1 | 11.8 | nt | nt
CCC(C)NC(=O)CSc1ncccc1C(=O)O (stereo not drawn) | -4.2 | nt | nt
COc1ccc(-n2nc(C(=O)NCc3ccco3)c3c4ccccc4n(C)c3c2=O)cc1Cl | 14.2 | 71.2* | 8.5
CCOC(=O)C1=C(C)NC(SCC(=O)OC)=C(C#N)C1c1ccc(C(=O)OC)cc1 (stereo not drawn) | 102.5 | 80.4* | 36.8
CCSc1cnc(-c2ccccc2)n1CC | -2.1 | -15.2 | nt
O=S(=O)(c1ccc(C2CCCCC2)cc1)N1CCCC1 | -10.3 | nt | nt
CCCc1cc(=O)[nH]c(/N=C(/NC(=O)c2ccccc2)Nc2ccc3c(c2)OCCO3)n1 | 9.4 | 60.5* | 48.5
C(=N\n1cnnc1)/c1ccc2ncccc2c1 | 7.8 | -14.3 | nt
SMILES | RmlCD inh mix | HIV RNase H inh-1 | HIV RNase H inh-2
O=C1CC(Sc2nnc(-c3ccccc3)o2)C(=O)N1c1ccccc1 (stereo not drawn) | 12.4 | 52.0* | 18.8
CCCCCOC(=O)C1[C@H]2C(=O)N(CCCOC)C[C@]23C=C[C@H]1O3 (stereo partly drawn) | 7.3 | 4.9 | nt
COc1ccc(C2c3c(oc4ccc(Cl)cc4c3=O)C(=O)N2Cc2ccco2)cc1OC (stereo not drawn) | nt | 93.9* | 59.9*
Cc1cc(C)c2c(=O)n(CC(=O)N3CCC(N4CCCCC4)CC3)sc2n1 | 8.0 | 83.4* | 58.3*
COc1ccc(-n2c(C)cc(C(=O)COc3ccc(-n4cnnn4)cc3)c2C)cc1 | 7.4 | 53.2* | 24.0
CCOC(=O)C1CCCN(C(=O)Cn2sc3nc(C)cc(C)c3c2=O)C1 (stereo not drawn) | 5.2 | 85.0* | 50.8*
Cc1noc(NS(=O)(=O)c2ccc(NC(=O)CSc3nc4c(cc3C#N)CCC4)cc2)c1C | -9.8 | 77.5* | ?
CC(=O)C1=C(C)N=c2s/c(=C/c3ccc4c(c3)OCO4)c(=O)n2C1c1ccc(N(C)C)cc1 (stereo not drawn) | nt | 45.1 | nt
Cn1ccnc1P(=S)(c1nccn1C)c1nccn1C | 3.9 | -6.4 | nt
Cc1ccc(NC(=O)Cc2nc(CSc3nnc(-c4ccc5c(c4)OCO5)o3)cs2)cc1 | -17.3 | 4.7 | nt
Cc1ccc2c(c1C)NC(C(=O)O)C1CC=CC21 (stereo not drawn) | 1.5 | 96.0* | 68.7*
CC(C)OCCCNC(=O)CCSc1ccc(Cl)cc1 | 21.1 | nt | nt
C/C(=N\O)C(=O)NCCN1CCCCC1 | 4.1 | -0.8 | nt
O=C(Nc1ccc(N2CCOCC2)cc1)Nc1ccc(Cl)c(Cl)c1 | -20.3 | nt | nt
COC(=O)c1c(N)sc(C(C)=O)c1C | -2.3 | -23.1 | nt
Cc1ccc(O)c(C(=O)c2cnc3c(c2)CN(CCC(C)C)C(=O)N3)c1 | -18.8 | 62.9* | ?
COc1ccc(-n2ncc3c(N4CCN(c5cc(C)ccc5C)CC4)ncnc32)cc1 | -265.1 | 54.0* | 8.3
CCC(=O)N1CCN(c2nc(-c3ccccc3)c3c(c2C#N)CCCC3)CC1 | -10.7 | -22.7 | nt
COc1ccc(/C(O)=C2\C(=O)C(=O)N(c3cc(C)on3)C2c2cccc(OC)c2OC)cc1C (stereo not drawn) | 5.9 | 0.9 | nt
COc1ccc(C2C(C(C)=O)=C(C)N=c3s/c(=C/c4ccc5c(c4)OCO5)c(=O)n32)cc1 (stereo not drawn) | nt | 69.6* | 53.6*
N#CC1=C(N)SC(N)=C(C#N)C1c1ccoc1 | 8.6 | 86.2* | 43.9
O=C(C1=C[C@@H](c2ccc(Br)cc2)C[C@@H](OCc2ccc(CO)cc2)O1)N1CCN(Cc2ccc3c(c2)OCO3)CC1 | 8.0 | nt | nt
CC(C)C1Cc2c(C#N)c(N)sc(=S)c2CO1 (stereo not drawn) | -5.9 | 21.1 | nt
CON(C)c1nc(OCCNC(=O)OCc2ccc(Cl)cc2Cl)nc(N(C)C)n1 | 8.9 | -17.6 | nt
Cc1ccc(C2C=C(c3ccccc3)Nc3ncnn32)cc1 (stereo not drawn) | 9.6 | nt | nt
SMILES | RmlCD inh mix | HIV RNase H inh-1 | HIV RNase H inh-2
CC(C)Sc1nc(-c2cccs2)nc2c1c(=O)n(C)c(=O)n2C | 8.3 | 73.6* | 90.4*
Cc1nnc(NC(=O)c2c(-c3ccccc3)noc2C)s1 | -5.7 | nt | nt
CCOc1ccccc1NC(=O)N1CCC(NC(=O)c2cccc(C)c2)CC1 | -8.1 | 76.9* | 12.7
CCCn1cc(NC(=O)c2cc(-c3ccccc3)on2)cn1 | 7.8 | nt | nt
CC(=O)Nc1c(Cl)n(C(C)=O)c2ccccc12 | 29.7 | -5.9 | nt
C=CCn1c(SCC(=O)c2ccc(O)c(O)c2)nnc1-c1ccccc1OC | 3.4 | 84.6* | 62.2*
CCOC(=O)c1cnc(SCC(=O)Nc2sc(C)c(C)c2C#N)nc1N | 3.2 | 62.9* | 16.1
CC(C)n1cnc2c(N(C)c3ccccc3)nc(N(CCN(C)C)Cc3ccccc3)nc21 | 7.9 | nt | nt
O=C(O)C(Cc1ccccc1)N1C(=O)c2ccccc2C1=O (stereo not drawn) | -10.4 | nt | nt
Cc1ccccc1N1C(=O)CC(Sc2nnc(-c3ccccc3)o2)C1=O (stereo not drawn) | 8.2 | 57.6* | 44.7
N#Cc1nc(-c2cccs2)oc1N1CCOCC1 | -7.8 | -66.3 | nt
CC(c1ccccc1)C1C(C#N)=C(N)SC(N)=C1C#N (stereo not drawn) | 4.5 | -6.3 | nt
CCOc1ccc(NC(=O)c2cc3n(n2)C(C(F)(F)F)CC(c2ccco2)N3)cc1 (stereo not drawn) | -8.8 | 1.1 | nt
CCOC(=O)c1sc(NC(=O)CSc2nc3c(cc2C#N)CCC3)c(C#N)c1C | nt | 42.8 | nt
C=CCOc1ccc(CC2C(=O)N(C)C(=O)N(C)C2=O)cc1 | 5.0 | 55.6* | 87.9*
CCOC(=O)c1sc(N)nc1-c1ccccc1 | -10.8 | 70.8* | 38.4
COc1ccc(C2C3=C(CC(C)(C)CC3=O)Nc3c2c(=O)[nH]c(=O)n3Cc2ccccc2)cc1OC (stereo not drawn) | 2.2 | 4.9 | nt
CS/C(=N\S(=O)(=O)c1cccs1)NC(=O)CSc1nc2ccccc2s1 | -14.8 | 73.5* | 34.9
Cn1c(=O)c2c(SCC(=O)NCC3CCCO3)nc(-c3cccs3)nc2n(C)c1=O (stereo not drawn) | nt | -6.9 | nt
